A selection: hits, their analogues and other compounds. The true share with any hit is near 1%.
RXFP1 antagonist: qHTS Assay for Antagonists of the Relaxin Receptor RXFP1; Relaxin receptor 1 (Homo sapiens), Q9HBX9; HEK293-RXFP1, relaxin-stimulated cAMP HTRF, 30 min; stronger effect = lower value; activity change, negative = inhibition, % at 57.5 µM; hit rate 0.59% among 350,000;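 active = activity change of -60% or lower, but not beyond a set lower limit; inconclusive = change between -60% and -40%, or beyond the set limit; inactive = change above -40%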
gsp agonist: qHTS for Agonist of gsp, the Etiologic Mutation Responsible for Fibrous Dysplasia/McCune-Albright Syndrome: qHTS; AID 624287, 2012; gsp mutant cells, cAMP HTRF, 30 min; Potency, µM (top dose mostly 76.9 µM), actives largely listed as activators; hit rate 0.13% among 340,000; active = well fitted activation curve with a large enough effect; inconclusive = small, poorly fitted or top-dose-only effect, or another doubt; inactive = no such curve, though single readings can be large or run the other way; cell line not stated here;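 note: phosphodiesterase inhibitor Ro 20-1724 added with compounds to block cAMP breakdown; nearly all actives have a fitted effect of over 60% in size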
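Cells stably selected in G418 were plated at 2000/well, grown 16-24 hr, then given compounds in DMSO with the PDE inhibitor […] (300 uM solution added) for 30 min at 37C; cAMP was read by HTRF.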
RXFP1 agonist: qHTS Assay for Agonists of the Relaxin Receptor RXFP1 | Relaxin receptor 1 (Homo sapiens), Q9HBX9 | hit rate 0.3% among 370,000 | Potency, µM (series often up to 57.5 µM), usual class: activators | HEK293T-RXFP1 cAMP TR-FRET, 30 min; response scale: percent of porcine relaxin response, buffer zero; active = well fitted activation curve with a large enough effect; inconclusive = small, poorly fitted or top-dose-only effect; note: nearly all actives have a fitted effect of over 60% in size
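cAMP rise read by TR-FRET after 30 min, 37C compound exposure (up to 58 uM) in RXFP1-transfected HEK293 cells with Ro 20174 present. EC50 from Hill-equation fits, with 29 nM porcine relaxin as 100% and buffer as basal.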
TSHR antag: Antagonists of the Thyroid Stimulating Hormone Receptor: HTS campaign. TSHR-expressing cells, TSH-stimulated cAMP HTRF, 2 h; stronger effect = lower value. activity change, negative = inhibition, % at 11.5 µM. hit rate 0.2% among 330,000. AID 504810, 2011;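 active = activity change below a set negative limit, meaning inhibition stronger than a set level, cut at about -70% in these data; inconclusive = activity change between two set negative limits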
Target sequence (P16473 whole entry, looked up): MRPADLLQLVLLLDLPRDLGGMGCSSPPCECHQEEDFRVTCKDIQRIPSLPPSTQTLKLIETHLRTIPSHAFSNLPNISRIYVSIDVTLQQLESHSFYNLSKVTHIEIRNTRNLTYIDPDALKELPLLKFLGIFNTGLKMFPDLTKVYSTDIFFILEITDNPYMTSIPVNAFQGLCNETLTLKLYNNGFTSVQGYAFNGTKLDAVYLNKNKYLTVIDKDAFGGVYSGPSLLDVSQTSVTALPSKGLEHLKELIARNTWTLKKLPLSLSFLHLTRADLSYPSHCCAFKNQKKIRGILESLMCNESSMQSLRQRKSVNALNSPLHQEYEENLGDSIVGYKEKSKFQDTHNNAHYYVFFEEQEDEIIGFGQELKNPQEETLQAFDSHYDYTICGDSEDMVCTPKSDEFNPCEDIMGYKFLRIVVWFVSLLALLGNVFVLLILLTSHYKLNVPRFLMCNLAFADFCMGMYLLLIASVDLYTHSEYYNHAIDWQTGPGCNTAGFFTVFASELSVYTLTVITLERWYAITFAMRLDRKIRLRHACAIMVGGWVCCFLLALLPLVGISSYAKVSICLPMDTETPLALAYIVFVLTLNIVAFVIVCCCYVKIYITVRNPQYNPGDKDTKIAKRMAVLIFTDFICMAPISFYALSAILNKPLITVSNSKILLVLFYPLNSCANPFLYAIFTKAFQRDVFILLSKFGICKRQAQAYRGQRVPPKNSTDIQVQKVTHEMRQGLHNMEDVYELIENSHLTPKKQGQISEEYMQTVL
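Cell-based HTRF cAMP assay; TSHR cells + compound, TSH EC80 (4nM final), 2 h, 37 deg C. Lysis with anti-cAMP cryptate and cAMP-d2, 30 min RT, read 665/620 nm.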
gsp antag: qHTS for Antagonists of gsp, the Etiologic Mutation Responsible for Fibrous Dysplasia/McCune-Albright Syndrome: qHTS. gsp-mutant cells, cAMP HTRF, 30 min. Potency, µM (titrated, usually from 76.9 µM), hits mostly inhibitors. hit rate 0.4% among 340,000; calls by dose curve; cell line not stated here;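 note: intracellular cAMP measured with PDE inhibitor Ro 20-1724 present during compound exposure; nearly all actives have a fitted effect of over 65% in size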
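Cells, 2000/well, grown 16–24 h in DMEM 10% FBS with 0.5 mg/ml G418, then compounds plus […] (300 uM addition stock), 30 min at 37C. cAMP read by HTRF (cAMP-d2 and anti-cAMP antibody-K in lysis buffer) after 30 min RT.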
Of the large screens only hits and unclear results are named; the others gave an inactive call.

O=C1C(Cl)=C(NC(=O)c2ccccc2)C(=O)C(Cl)=C1NC(=O)c1ccccc1	RXFP1 antagonist -105.0, TSHR antag -85.1, gsp antag inconclusive
COc1cccc(NC(=O)/C(C#N)=C/c2c(C)n(Cc3ccccc3)c3ccccc23)c1	none (no result: gsp agonist, TSHR antag, gsp antag)
CC1=C(C)/C(=N\OS(=O)(=O)c2ccc(C)cc2)C=CC1=O	RXFP1 antagonist inconclusive
CNC(=O)C1CCC(Cn2c(=O)c3sccc3n(CC(=O)Nc3ccc(C)cc3C)c2=O)CC1 (stereo not given)	none (no result: gsp agonist, TSHR antag, gsp antag)
CCC1CCCCN1C(=O)Cn1c(=O)n(-c2ccccc2C(F)(F)F)c(=O)c2c(C)c(C(=O)N(C)C)sc21 (stereo not given)	none (no result: gsp agonist, TSHR antag, gsp antag)
Cc1ccc2scc(N3CCCCC3C)c(=O)c2c1 (stereo not given)	none (no result: gsp agonist, TSHR antag, gsp antag)
N#Cc1c(-c2ccc(Cl)cc2)cc(-c2cccs2)nc1SCC(=O)O	gsp agonist inconclusive, gsp antag 10µM
CCC1Sc2ccc(S(=O)(=O)CCC(=O)NCc3ccc(C)o3)cc2NC1=O (stereo not given)	none
CC(C)CC(=O)NC(=S)Nc1ccccc1F	none (no result: TSHR antag)
C/C(=N\NC(=O)c1nnn(-c2nonc2N)c1-c1ccc(Cl)c(Cl)c1)c1ccncc1	TSHR antag -86.5, gsp antag inconclusive
O=[N+]([O-])c1ccc2nc(-c3ccncc3)[nH]c2c1	gsp agonist 10µM
Cc1c(C#N)c2ncn(CCCN(C)C)c(=O)c2n1-c1ccccc1	none
CCCCNC(C(=O)Nc1cccc(S(=O)(=O)N2CCOCC2)c1)c1ccccc1 (stereo not given)	gsp antag 11µM
O=C(Nc1ccc(Cl)c(Cl)c1)Oc1ccc(NC(=O)c2ccco2)cc1	gsp antag 39.8µM
O=C(CN1CCN(C(=O)c2ccccc2)CC1)Nc1ccc(Cl)cc1F	TSHR antag -79.4
CCOC(=O)CC(NC(=O)c1cc2cc(Cl)ccc2oc1=O)c1ccc(C)cc1 (stereo not given)	none (no result: RXFP1 antagonist, gsp agonist, TSHR antag, gsp antag)
Cc1ccc(CCNC(=O)c2c3c(nc4ccccc24)C(=O)N(C2CCCCC2)C3)cc1	RXFP1 antagonist -71.6 (no result: gsp agonist, TSHR antag, gsp antag)
CCOCCCn1c(SCC(=O)Nc2ccc(C)cc2)nc2ccccc2c1=O	none (no result: gsp agonist, TSHR antag, gsp antag)
O=C(O)CNS(=O)(=O)c1ccc2c(c1)C(=O)c1cc(S(=O)(=O)NCC(=O)O)ccc1-2	gsp agonist 13µM
CNC(=O)C(C)c1ncc(C(F)(F)F)cc1Cl (stereo not given)	none
COC(=O)C1CCN(C(=O)c2cc(-c3ccc(Cl)s3)nc3ccccc23)CC1	gsp agonist inconclusive, gsp antag 31.6µM
CCOc1ccc(OCCOc2ccc(/C=C/C(=O)O)cc2OCC)cc1	gsp antag 20µM
CCOc1ccc(NC(=O)CSc2ncc3c(n2)-c2ccc(Cl)cc2N(Cc2ccccc2)S3(=O)=O)cc1	RXFP1 agonist 11.2µM (no result: gsp agonist, TSHR antag, gsp antag)
N#Cc1nccnc1S(=O)(=O)c1cccs1	TSHR antag -87
Nc1ncccc1C(=O)OCC(=O)N1CCN(S(=O)(=O)c2ccc(Cl)cc2)CC1	none
O=Cc1cc(Cl)ccc1OCCN1CCC(Cc2ccccc2)CC1	RXFP1 antagonist -109
C=CC(=O)N1C/C(=C/c2ccccc2)C(=O)/C(=C\c2ccccc2)C1	RXFP1 antagonist -115.6 (no result: RXFP1 agonist, TSHR antag)
Cc1cccc(NC(=O)C2CCN(S(=O)(=O)c3c(C)nn(C)c3C)CC2)n1	gsp agonist inconclusive (no result: RXFP1 antagonist)
O=C(COc1ccccc1Cl)Nc1nc(-c2ccc(F)cc2)ns1	none (no result: gsp agonist, TSHR antag, gsp antag)
Cc1c(Cl)cccc1NC(=O)Cn1cc(C(=O)C2CCCCC2)c2ccccc21	none (no result: gsp agonist, TSHR antag, gsp antag)
CC(=O)Nc1cccc(NC(=O)CSc2ccc(-c3sc(-c4ccccc4)nc3C)nn2)c1	RXFP1 antagonist inconclusive (no result: gsp agonist, TSHR antag, gsp antag)
CCOC(=O)c1ccc(NC(=O)Cn2cc(C(=O)c3ccc(CC)cc3)c(=O)c3ccc(C)nc32)cc1	RXFP1 agonist 32µM (no result: gsp agonist, TSHR antag, gsp antag)
